Laboratory results as given in PubChem BioAssay (NCI).
Compounds without any hit were thinned out: in the full panel of roughly 83,000, 20% have a hit.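 Testing used 96-well plates and a 48-hour single-concentration exposure. Example: -40 means 40% of the starting cells died.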 Values without a mark were called inactive. Activity calls are given as the source filed them. The calls were made as follows: active = growth percent below 10; inactive = the rest.

Key:
Assay in all cases: NCI-60 one-dose screen, 48 h (100 = growth as untreated, 0 = no growth, -100 = all killed)
Details in all cases: 10 µM unless noted
[1] = tested on: T-47D breast
[2] = tested on: MDA-MB-435 melanoma
[3] = tested on: SW-620 colon
[4] = tested on: MCF7 breast
[5] = tested on: HCT-116 colon
[6] = tested on: HCC-2998 colon
[7] = tested on: KM12 colon
[8] = tested on: BT-549 breast

Structure (SMILES): CC1(C)CC(=O)C(c2c(-c3ccccc3)[nH]c3[nH]c(=S)[nH]c(=O)c23)=C(O)C1
- growth [1]: 98.1%
- growth [2]: 90.8%
- growth [3]: 104%
- growth [4]: 99.6%
- growth [5]: 102%
- growth [6]: 108%
- growth [7]: 118%

Structure (SMILES): O=C1Nc2ccccc2/C1=C/C(=N/c1nnc(-c2ccc(Cl)cc2)s1)c1ccccc1
- growth [1]: 65.9%
- growth [2]: 41.7%
- growth [3]: -52.6% (active)
- growth [4]: 28.5%
- growth [5]: -58.5% (active)
- growth [6]: 99.8%
- growth [7]: 66.4%

Structure (SMILES): CCOC(=O)c1cnc2ccc(OC)cc2c1Nc1cccc(S(=O)(=O)NC)c1
- growth [1]: 98%
- growth [2]: 103%
- growth [3]: 113%
- growth [4]: 80.9%
- growth [5]: 96.7%
- growth [6]: 101%
- growth [7]: 96.1%

Structure (SMILES): COC(=O)C12C3C(=O)N(c4ccc(OC)cc4)C(=O)C3C(c3cn(-c4ccccc4)nc3C)N1[C@H](c1cn(-c3ccccc3)nc1C)[C@@H]1C(=O)N(c3ccc(OC)cc3)C(=O)[C@@H]12 (some centres not stated)
- growth [1]: 102%
- growth [8]: 113%
- growth [2]: 102%
- growth [3]: 100%
- growth [4]: 102%
- growth [5]: 104%
- growth [7]: 106%

Structure (SMILES): COc1cc(NCCCCCN=C(N)NC(N)=NC(C)C)c2ncccc2c1
- growth [1]: 24.6%
- growth [2]: 69.2%
- growth [3]: 25.2%
- growth [4]: -91.6% (active)
- growth [5]: -4.52% (active)
- growth [6]: 11%
- growth [7]: 3.06% (active)

Structure (SMILES): O=C1c2cc3c(cc2-c2c1c1cc(Cl)c(Cl)cc1c(=O)n2CCCn1ccnc1)OCO3
- growth [1]: 0.538% (active)
- growth [2]: 18.5%
- growth [3]: 25.6%
- growth [4]: 1.23% (active)
- growth [5]: 3.49% (active)
- growth [6]: 28.6%
- growth [7]: 6% (active)

Structure (SMILES): Nc1nc(-c2ccc(F)cc2)cc(-c2cnn(-c3ccccc3)n2)n1
- growth [1]: 87.1%
- growth [2]: 106%
- growth [3]: 99.3%
- growth [4]: 79.9%
- growth [5]: 106%
- growth [6]: 111%
- growth [7]: 100%

Structure (SMILES): CN(C)CCCC(=O)Nc1ccc(Cn2nnc3c2C(=O)c2nnn(Cc4ccc(NC(=O)CCCN(C)C)cc4)c2C3=O)cc1
- growth [1]: -5.44% (active)
- growth [2]: -83.7% (active)
- growth [3]: 52.3%
- growth [4]: -40% (active)
- growth [5]: 6.95% (active)
- growth [6]: 59.3%
- growth [7]: 81.4%

Structure (SMILES): O=C1Nc2ccccc2C12CC(c1ccc(Cl)cc1)=NN2 (configuration not stated)
- growth [1]: 91.1%
- growth [2]: 98.8%
- growth [3]: 106%
- growth [4]: 91.4%
- growth [5]: 95.3%
- growth [6]: 108%
- growth [7]: 110%

Structure (SMILES): OC(c1cc(-c2ccccc2)nc2ccc(Cl)cc12)C1CCCCN1 (configuration not stated)
- growth [1]: 19.9%
- growth [2]: 42.6%
- growth [3]: 21.2%
- growth [4]: -41% (active)
- growth [5]: 33.4%
- growth [6]: -87.7% (active)
- growth [7]: 6.52% (active)

Structure (SMILES): CCOC(=O)/C=C/c1ccc(C(=O)OCC)[nH]1
- growth [1]: 34.9%
- growth [2]: -39.5% (active)
- growth [3]: 19.2%
- growth [4]: 25.7%
- growth [5]: 26.3%
- growth [6]: 44.1%
- growth [7]: 26.6%

Structure (SMILES): C=C1CC2(OC1=O)C(=O)N(CCCCCCCCCCCCN1C(=O)C3(CC(=C)C(=O)O3)c3ccccc31)c1ccccc12 (configuration not stated)
- growth [1]: 64.8%
- growth [2]: 73.1%
- growth [3]: 26.1%
- growth [4]: 38%
- growth [5]: 61.3%
- growth [6]: 92.8%
- growth [7]: 93.6%

Structure (SMILES): c1ccc(Sc2ncnc3ccccc23)cc1
- growth [1]: 63.8%
- growth [2]: 38.1%
- growth [3]: 84.9%
- growth [4]: 63.8%
- growth [5]: 72%
- growth [6]: 107%
- growth [7]: 86.1%

Structure (SMILES): O=C(Nc1cccc2[nH]c(C(F)(F)F)nc12)c1ccc(Br)cc1F
- growth [2]: 26.9%
- growth [3]: 41.6%
- growth [4]: 27.1%
- growth [5]: 22.7%
- growth [6]: 48.3%
- growth [7]: 27%

Structure (SMILES): COc1ccc(C(=O)c2sc3nc4c(c(C(F)(F)F)c3c2N)CN(C(C)=O)CC4)cc1OC
- growth [8]: 99.6%
- growth [2]: 99.7%
- growth [3]: 100%
- growth [4]: 83.4%
- growth [5]: 89.3%
- growth [6]: 94.9%
- growth [7]: 97.6%

Structure (SMILES): CCN(CC)CC(C)(C)C(=O)/C=C/c1ccccc1
- growth [8]: 46%
- growth [2]: 40%
- growth [3]: 35.4%
- growth [4]: 5.47% (active)
- growth [5]: 12.8%
- growth [6]: 79.3%
- growth [7]: 53.9%

Structure (SMILES): CC(=O)N1CC(Nc2ccc(OC(F)(F)F)cc2)=CC1=O
- growth [1]: 26.2%
- growth [2]: -27.2% (active)
- growth [3]: 27.8%
- growth [4]: 11.8%
- growth [5]: 39.2%
- growth [6]: 60.2%
- growth [7]: 23.3%

Structure (SMILES): O=C(O)C(O)C(O)C(=O)O.[NH-]C1CCCCC1[NH-].[Pt+2] (configuration not stated)
- growth [1]: 105%
- growth [2]: 104%
- growth [3]: 95%
- growth [4]: 91.9%
- growth [5]: 95.1%
- growth [6]: 104%
- growth [7]: 96.4%

Structure (SMILES): Cc1ccc(-c2nc(/C=N/Nc3cc(C)nc4ccc(Cl)cc34)c(C)o2)cc1
- growth [1]: -74.4% (active)
- growth [2]: -95.6% (active)
- growth [3]: -70.2% (active)
- growth [4]: -84.4% (active)
- growth [5]: -54.3% (active)
- growth [6]: -53.3% (active)
- growth [7]: -58.3% (active)

Structure (SMILES): C=CCSc1nnc(-c2ccc(C(C)(C)C)cc2)n1-c1cccc(C(F)(F)F)c1
- growth [8]: 19.3%
- growth [2]: 52.5%
- growth [3]: 46.2%
- growth [4]: 12.1%
- growth [5]: 13.3%
- growth [6]: 51.1%
- growth [7]: 27.1%

Structure (SMILES): O=C1Nc2c(ccc(Cl)c2Cl)/C1=C/c1cc(Br)c(O)c(Br)c1
- growth [1]: 54.8%
- growth [2]: -29.4% (active)
- growth [3]: 36.1%
- growth [4]: 52.8%
- growth [5]: 58.4%
- growth [6]: 68.7%
- growth [7]: 32.5%

Structure (SMILES): Cc1cc(OCc2ccc(C(F)(F)F)cc2)c2c(c1)C(=O)C=C(NCCN1CCCC1)C2=O
- growth [1]: 42.8%
- growth [2]: -23.5% (active)
- growth [3]: 74.7%
- growth [4]: 31%
- growth [5]: 19.6%
- growth [6]: 15.2%
- growth [7]: 79.1%

Structure (SMILES): CC1=C(NCCN2CCCC2)C(=O)c2c(OCc3ccc(F)c(Cl)c3)cccc2C1=O
- growth [1]: 62.7%
- growth [2]: 40%
- growth [3]: 78.8%
- growth [4]: 41.3%
- growth [5]: 31.6%
- growth [6]: 80.7%
- growth [7]: 79.7%

Structure (SMILES): COCCCN=C(N)c1ccc(NC(=O)c2ccc(C(=O)Nc3ccc(C(N)=NCCCOC)cc3)cc2)cc1
- growth [1]: 108%
- growth [2]: 88.4%
- growth [3]: 106%
- growth [4]: 109%
- growth [5]: 79.7%
- growth [6]: 116%
- growth [7]: 132%
